The supplement of paper PMC11732987, “Enantioselective OTUD7B fragment discovery through chemoproteomics screening and high-throughput optimisation” (Communications Chemistry, 2025)

Tests used:
Experiment in all cases: log2 ratio of Biotin-Ahx-Ub-VS probe labelling (fragment/DMSO); higher = less target engagement (more negative = stronger competition), active = hit call of the paper (q ≤ 0.05, log2 ratio ≤ -1)
Settings in all cases: compound concentration: 200 uM; treatment time: 3 h
[1] = target: USP34 (UniProt Q70CQ2)
Procedure, shortened: (§1)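 Using Biotin-Ahx-Ub-VS at 0.5 µM final for 1 h, DUBs were labelled in HEK293T lysate (495 µg per sample) that had first been treated in triplicate with fragment at 200 µM or vehicle for 3 h. NeutrAvidin enrichment, LysC and trypsin digestion and diaPASEF LC-MS/MS followed. Spectronaut label-free quantities were global-median-normalised. Values are average log2 fragment/vehicle ratios by unpaired t-test, using proteins with ≥2 unique peptides.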

[2] = target: T1, USP36 (UniProt Q9P275)
T1 sequence (whole entry): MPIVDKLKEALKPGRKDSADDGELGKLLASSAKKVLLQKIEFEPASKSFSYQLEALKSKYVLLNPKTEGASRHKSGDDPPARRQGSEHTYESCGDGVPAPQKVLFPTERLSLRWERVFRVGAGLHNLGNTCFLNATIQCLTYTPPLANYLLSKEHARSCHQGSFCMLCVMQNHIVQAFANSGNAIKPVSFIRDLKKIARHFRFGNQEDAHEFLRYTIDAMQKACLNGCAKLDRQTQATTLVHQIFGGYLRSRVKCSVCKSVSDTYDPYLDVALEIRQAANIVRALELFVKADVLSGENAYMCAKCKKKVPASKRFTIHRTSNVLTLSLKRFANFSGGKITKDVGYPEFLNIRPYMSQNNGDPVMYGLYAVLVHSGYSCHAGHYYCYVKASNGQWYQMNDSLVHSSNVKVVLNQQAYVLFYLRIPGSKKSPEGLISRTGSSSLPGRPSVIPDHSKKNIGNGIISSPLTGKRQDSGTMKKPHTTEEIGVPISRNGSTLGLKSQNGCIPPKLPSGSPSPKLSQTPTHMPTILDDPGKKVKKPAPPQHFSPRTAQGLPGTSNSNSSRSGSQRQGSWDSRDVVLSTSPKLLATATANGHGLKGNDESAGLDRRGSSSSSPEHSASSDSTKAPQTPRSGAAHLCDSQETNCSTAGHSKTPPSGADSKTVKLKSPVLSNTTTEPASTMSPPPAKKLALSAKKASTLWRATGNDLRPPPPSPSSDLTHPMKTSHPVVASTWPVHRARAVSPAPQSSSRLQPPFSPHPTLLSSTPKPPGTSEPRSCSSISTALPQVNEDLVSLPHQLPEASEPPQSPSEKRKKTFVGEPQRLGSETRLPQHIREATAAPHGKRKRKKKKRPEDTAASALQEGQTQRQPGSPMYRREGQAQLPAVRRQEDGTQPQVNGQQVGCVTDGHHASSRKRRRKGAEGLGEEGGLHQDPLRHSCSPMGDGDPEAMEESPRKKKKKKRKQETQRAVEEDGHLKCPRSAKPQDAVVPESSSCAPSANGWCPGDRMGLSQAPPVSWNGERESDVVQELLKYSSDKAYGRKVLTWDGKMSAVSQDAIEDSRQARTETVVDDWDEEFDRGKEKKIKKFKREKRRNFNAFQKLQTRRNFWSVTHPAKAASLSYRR
Procedure, shortened: as §1

[3] = target: T2, USP38 (UniProt Q8NB14)
T2 sequence (whole entry): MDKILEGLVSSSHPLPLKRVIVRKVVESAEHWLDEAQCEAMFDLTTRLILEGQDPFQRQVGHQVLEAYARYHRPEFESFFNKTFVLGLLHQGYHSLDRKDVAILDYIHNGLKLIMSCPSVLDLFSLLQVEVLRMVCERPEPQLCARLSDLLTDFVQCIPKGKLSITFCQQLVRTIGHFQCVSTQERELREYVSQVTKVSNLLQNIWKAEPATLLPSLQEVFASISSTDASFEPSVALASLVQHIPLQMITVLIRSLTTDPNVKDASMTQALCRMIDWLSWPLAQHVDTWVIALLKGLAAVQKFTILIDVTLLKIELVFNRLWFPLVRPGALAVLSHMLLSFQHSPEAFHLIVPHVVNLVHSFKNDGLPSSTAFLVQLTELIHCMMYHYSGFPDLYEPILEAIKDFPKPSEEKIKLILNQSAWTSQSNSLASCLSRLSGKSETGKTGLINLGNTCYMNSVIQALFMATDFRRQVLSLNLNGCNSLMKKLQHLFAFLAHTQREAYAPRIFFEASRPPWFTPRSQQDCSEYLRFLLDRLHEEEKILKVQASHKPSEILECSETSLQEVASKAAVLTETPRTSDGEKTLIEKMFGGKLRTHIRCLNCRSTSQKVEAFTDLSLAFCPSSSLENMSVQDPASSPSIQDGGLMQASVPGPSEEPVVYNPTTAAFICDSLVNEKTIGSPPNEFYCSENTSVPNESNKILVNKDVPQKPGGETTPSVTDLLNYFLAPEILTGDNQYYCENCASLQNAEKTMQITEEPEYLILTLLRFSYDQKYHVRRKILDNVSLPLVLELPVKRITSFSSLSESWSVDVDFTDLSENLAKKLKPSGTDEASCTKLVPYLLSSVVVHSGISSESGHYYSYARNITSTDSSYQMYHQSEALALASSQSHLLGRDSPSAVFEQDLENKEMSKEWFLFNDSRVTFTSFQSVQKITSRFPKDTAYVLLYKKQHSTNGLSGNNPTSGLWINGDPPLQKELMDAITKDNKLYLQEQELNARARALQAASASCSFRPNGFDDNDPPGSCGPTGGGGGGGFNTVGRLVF
Procedure, shortened: as §1

[4] = target: T3, USP39 (UniProt Q53GS9)
T3 sequence (whole entry): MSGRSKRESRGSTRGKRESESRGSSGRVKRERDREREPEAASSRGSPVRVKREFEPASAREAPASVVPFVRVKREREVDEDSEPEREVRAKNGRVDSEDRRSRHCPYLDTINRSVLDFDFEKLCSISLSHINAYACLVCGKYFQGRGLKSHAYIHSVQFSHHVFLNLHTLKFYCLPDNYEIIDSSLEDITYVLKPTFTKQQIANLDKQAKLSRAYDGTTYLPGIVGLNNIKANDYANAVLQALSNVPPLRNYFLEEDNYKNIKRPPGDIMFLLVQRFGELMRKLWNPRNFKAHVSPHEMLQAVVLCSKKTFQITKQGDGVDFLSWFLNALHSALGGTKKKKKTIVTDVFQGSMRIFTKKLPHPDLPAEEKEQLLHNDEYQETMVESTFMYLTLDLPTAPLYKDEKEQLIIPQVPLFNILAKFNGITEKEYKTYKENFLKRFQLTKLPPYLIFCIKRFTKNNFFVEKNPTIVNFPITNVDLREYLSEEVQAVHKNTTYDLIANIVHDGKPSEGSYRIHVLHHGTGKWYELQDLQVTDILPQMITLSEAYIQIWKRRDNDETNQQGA
Procedure, shortened: as §1

[5] = target: T4, USP4 (UniProt Q13107)
T4 sequence (whole entry): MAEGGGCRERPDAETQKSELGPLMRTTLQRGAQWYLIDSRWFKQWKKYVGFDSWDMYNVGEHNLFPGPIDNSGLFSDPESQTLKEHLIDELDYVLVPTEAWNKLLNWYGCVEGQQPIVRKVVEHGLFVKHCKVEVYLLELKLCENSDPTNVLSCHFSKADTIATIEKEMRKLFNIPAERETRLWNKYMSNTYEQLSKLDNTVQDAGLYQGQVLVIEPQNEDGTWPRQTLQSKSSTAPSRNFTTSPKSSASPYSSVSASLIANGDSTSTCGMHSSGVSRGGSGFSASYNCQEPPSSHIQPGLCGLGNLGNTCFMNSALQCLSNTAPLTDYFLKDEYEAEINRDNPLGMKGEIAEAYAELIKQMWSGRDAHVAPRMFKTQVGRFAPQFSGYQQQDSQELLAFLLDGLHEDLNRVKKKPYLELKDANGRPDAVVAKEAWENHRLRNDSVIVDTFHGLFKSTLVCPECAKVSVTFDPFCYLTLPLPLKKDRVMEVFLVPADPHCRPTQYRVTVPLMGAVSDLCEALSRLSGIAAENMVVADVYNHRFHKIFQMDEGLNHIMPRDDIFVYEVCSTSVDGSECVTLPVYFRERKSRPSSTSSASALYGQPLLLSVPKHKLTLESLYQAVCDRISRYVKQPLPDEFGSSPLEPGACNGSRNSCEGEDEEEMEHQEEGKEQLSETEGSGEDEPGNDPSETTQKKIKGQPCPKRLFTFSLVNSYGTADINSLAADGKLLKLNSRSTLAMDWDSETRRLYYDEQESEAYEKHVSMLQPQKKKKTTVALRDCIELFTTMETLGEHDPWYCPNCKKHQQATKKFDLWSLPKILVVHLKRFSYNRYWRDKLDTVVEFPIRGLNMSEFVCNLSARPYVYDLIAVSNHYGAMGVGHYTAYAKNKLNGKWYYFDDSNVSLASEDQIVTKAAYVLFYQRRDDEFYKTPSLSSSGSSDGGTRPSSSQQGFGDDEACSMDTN
Procedure, shortened: as §1

Measured: log2 ratio of Biotin-Ahx-Ub-VS probe labelling

Chain of USP34 (Q70CQ2 whole entry, the tested form may be a part): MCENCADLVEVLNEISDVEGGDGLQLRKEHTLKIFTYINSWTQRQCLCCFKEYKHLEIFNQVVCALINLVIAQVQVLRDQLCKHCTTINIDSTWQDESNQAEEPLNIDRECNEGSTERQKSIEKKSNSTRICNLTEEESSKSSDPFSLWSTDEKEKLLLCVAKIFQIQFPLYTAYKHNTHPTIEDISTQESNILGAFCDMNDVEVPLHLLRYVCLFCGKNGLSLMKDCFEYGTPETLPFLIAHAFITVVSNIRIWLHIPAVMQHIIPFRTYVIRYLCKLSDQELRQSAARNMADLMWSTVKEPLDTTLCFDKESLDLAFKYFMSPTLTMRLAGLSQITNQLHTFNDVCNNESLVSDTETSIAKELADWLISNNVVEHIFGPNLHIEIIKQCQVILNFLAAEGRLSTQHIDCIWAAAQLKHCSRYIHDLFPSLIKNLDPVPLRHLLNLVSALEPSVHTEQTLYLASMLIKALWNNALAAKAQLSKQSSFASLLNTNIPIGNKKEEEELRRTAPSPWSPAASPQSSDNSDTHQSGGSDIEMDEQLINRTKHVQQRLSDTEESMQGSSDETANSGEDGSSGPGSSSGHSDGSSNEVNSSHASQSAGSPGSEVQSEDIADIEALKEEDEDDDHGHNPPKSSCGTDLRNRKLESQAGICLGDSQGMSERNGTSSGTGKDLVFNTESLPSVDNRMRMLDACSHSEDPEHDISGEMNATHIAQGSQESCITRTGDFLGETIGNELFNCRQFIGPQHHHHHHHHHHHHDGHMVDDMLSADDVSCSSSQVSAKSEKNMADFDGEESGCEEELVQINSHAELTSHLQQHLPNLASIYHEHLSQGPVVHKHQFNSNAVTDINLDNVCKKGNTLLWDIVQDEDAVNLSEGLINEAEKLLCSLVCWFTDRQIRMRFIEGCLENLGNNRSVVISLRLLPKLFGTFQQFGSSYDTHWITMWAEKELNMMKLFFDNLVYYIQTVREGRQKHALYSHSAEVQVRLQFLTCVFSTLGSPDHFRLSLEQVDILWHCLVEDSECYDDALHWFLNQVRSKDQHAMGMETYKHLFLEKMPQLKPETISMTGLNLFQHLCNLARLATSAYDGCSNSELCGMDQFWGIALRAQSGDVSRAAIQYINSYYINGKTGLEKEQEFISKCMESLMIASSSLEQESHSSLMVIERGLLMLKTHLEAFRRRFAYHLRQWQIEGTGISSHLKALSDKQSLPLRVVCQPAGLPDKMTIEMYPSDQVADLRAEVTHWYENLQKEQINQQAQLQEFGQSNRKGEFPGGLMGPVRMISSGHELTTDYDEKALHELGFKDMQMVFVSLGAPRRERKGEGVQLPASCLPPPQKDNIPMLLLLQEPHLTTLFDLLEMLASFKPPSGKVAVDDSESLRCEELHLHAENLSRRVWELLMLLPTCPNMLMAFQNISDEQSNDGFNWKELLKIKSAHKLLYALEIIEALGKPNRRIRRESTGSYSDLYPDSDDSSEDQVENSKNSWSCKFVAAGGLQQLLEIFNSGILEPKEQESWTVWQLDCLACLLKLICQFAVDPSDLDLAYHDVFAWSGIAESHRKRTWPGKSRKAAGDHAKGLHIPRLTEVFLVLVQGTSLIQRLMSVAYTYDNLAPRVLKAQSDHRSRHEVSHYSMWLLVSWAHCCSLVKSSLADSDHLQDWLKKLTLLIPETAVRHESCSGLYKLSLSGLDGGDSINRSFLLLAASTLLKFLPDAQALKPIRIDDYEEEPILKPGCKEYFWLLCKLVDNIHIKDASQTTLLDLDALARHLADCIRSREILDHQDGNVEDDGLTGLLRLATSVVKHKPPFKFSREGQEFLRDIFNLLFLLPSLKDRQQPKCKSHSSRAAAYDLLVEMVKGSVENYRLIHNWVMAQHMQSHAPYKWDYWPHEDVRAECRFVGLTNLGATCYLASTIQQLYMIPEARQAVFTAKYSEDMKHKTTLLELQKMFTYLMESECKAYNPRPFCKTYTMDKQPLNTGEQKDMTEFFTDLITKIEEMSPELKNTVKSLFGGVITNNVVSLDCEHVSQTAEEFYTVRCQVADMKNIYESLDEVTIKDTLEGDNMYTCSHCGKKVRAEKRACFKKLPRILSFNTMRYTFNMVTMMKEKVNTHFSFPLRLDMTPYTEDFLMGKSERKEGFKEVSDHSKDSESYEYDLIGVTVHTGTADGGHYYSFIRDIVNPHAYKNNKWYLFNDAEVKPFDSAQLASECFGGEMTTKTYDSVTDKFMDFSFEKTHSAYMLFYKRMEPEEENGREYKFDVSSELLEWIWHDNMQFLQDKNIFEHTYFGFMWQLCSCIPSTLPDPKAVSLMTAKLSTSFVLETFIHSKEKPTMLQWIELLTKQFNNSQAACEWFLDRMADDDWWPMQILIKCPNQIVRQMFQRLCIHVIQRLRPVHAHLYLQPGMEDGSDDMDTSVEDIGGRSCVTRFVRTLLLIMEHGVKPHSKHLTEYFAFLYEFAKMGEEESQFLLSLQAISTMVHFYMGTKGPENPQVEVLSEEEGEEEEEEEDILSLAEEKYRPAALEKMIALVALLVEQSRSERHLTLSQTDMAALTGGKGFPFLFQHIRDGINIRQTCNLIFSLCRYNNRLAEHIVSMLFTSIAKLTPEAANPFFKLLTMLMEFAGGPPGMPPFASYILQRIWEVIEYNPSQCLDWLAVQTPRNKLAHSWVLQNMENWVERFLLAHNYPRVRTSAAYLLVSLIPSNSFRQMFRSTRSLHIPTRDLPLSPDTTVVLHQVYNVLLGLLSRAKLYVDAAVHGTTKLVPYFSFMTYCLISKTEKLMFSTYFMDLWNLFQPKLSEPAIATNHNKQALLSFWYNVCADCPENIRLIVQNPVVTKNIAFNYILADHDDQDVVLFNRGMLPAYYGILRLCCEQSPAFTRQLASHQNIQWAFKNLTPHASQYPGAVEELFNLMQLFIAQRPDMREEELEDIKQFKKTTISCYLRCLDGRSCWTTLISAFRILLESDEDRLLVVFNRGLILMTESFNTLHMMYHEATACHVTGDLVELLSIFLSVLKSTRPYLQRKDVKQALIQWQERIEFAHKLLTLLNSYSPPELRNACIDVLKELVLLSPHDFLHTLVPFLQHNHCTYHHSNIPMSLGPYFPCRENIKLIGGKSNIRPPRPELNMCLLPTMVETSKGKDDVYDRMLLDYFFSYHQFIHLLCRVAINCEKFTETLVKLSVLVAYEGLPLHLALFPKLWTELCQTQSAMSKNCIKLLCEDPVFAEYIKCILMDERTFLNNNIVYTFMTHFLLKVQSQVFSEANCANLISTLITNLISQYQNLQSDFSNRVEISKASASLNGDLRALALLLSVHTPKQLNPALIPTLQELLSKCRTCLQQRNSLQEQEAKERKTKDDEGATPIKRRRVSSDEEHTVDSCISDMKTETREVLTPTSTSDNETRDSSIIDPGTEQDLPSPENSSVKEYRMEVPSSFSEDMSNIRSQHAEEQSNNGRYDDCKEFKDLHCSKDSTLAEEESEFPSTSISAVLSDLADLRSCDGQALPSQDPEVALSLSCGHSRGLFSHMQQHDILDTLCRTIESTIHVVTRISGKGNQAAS

Cc1cc(C2CCCN2C(=O)CCl)nn1C.Cl (stereo not given)
inactive: [1] -0.179 | [2] -0.0531 | [3] -0.227 | [4] -0.281 | [5] -0.154
